Source: PubChem BioAssay
Rows were chosen to be rich in hits. Some 27% of all compounds tested hit in one or more screens of this group.
CYP2C9 act: activators of human CYP2C9. P11712. activation factor at 5 µM. AID 1024. recombinant CYP2C9, luciferin-H conversion, luminescence; hits give high values; factor 1 = untreated enzyme, 0 = blocked. 1.4% of 96,000 active;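 active = activation factor of 2 or more for CYP2C9 at a 5 µM dose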
Target sequence (P11712 whole entry, looked up): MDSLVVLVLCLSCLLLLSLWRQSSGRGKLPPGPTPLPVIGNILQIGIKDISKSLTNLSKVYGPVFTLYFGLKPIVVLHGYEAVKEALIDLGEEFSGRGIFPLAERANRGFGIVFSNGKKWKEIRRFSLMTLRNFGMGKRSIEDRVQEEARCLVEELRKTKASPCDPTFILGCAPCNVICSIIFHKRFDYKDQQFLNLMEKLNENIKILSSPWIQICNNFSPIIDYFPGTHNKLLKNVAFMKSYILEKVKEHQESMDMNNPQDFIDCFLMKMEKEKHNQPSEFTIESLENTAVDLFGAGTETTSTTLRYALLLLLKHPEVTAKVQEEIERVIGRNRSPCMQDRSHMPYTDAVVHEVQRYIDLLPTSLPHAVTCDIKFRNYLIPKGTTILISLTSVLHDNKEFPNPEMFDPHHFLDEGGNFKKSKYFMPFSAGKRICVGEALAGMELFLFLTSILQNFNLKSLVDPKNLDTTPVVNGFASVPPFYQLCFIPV
sEH act: activators of human soluble epoxide hydrolase; purified human sEH enzymatic activity, activator screen; 0.04% of 91,000 active; activation, % at 2 µM; in the data active = activation above about 37%
CYP2C9 inhib: human CYP2C9 inhibition; CYP2C9 Supersomes, luciferin-H conversion, luminescence; inhibition, % at 5 µM; AID 777; 20% of 96,000 active; P11712;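 active = blocking of liver enzyme CYP2C9 beyond about 50% at 5 µM, limit read from the data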
CYP2C19 activ: cytochrome P450 2C19 (human) activation; recombinant CYP2C19, luciferin-H EGE luminescence; hits give high values; 0 = fully inhibited enzyme, 1 = untreated enzyme; activation factor at 5 µM; 96,000 tested, under 10 active;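 active = activation factor of at least 2 at 5 µM in the primary screen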
CYP2C19 inh: blocks human cytochrome P450 2C19; P33261; CYP2C19 Supersomes, luciferin-H EGE luminescence, 30 min; inhibition, % at 5 µM; 21% of 96,000 active;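 active = CYP2C19 inhibition above a set limit at 5 µM in the primary screen, cut at about 50% in these data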
sEH inh: blocks human soluble epoxide hydrolase activity; 0.34% of 91,000 active; AID 707; P34913; inhibition, % at 2 µM; recombinant human sEH enzymatic activity assay; in the data active = inhibition above about 80%
A number is an active result; . = inactive; / = no result shown.

SMILES	CYP2C9 act	sEH act	CYP2C9 inhib	CYP2C19 activ	CYP2C19 inh	sEH inh
Cc1nn(-c2ccccc2)c(Cl)c1C(=O)Nc1c(C)n(C)n(-c2ccccc2)c1=O	.	.	.	.	.	.
N#C/C(=C\c1cc(Cl)cc(Cl)c1O)C(=O)NC1CCCCC1	.	.	.	.	.	.
CC1=Nc2ccc(C)cc2N(Cc2ccccc2)C(=O)C1	.	.	.	.	.	.
COc1ccc(C2C(C(C)=O)=C(O)C(=O)N2CCCn2ccnc2)cc1OC (stereo unspecified)	.	/	.	.	.	/
Cc1c(C(=O)NCc2ccccc2)oc2ccc(S(=O)(=O)N3CCCC3)cc12	.	.	.	.	.	.
c1coc(CN2CN=C(Nc3nc4ccccc4s3)NC2)c1	.	.	.	.	.	.
NC(=O)CCn1nc(-c2ccc(Cl)cc2)c2ccccc2c1=O	.	.	.	.	57	.
N#Cc1nc(-c2ccccc2F)oc1NCCc1ccccc1	.	.	.	.	.	.
COc1cccc(C(=O)OCC(=O)Nc2ccccc2N2CCOCC2)c1	.	.	51	.	.	.
Cc1ccc(S(=O)(=O)NC2=NCN(CCOC(=O)c3ccc([N+](=O)[O-])cc3)CN2)cc1	.	.	.	.	.	.
CCOC(=O)c1c(NC(=O)c2nn(CC)cc2Br)sc(C)c1C	.	.	76	.	.	.
COc1ccc(-c2noc(CCC(=O)N3CCN(c4cc(C)ccc4C)CC3)n2)cc1	.	.	77.6	.	64.6	.
O=C(CSCc1cccc(F)c1)N1CCN(c2ccccc2)CC1	.	/	58	.	52	/
O=C(c1cccc(-n2cnnn2)c1)N1CC=C(c2ccccc2)CC1	.	.	.	.	.	.
COc1ccc(CCn2c(C)cc3c(c2=O)C(c2ccc4c(c2)OCO4)C(C#N)=C(N)O3)cc1OC (stereo unspecified)	.	/	.	.	.	/
CCOc1ccc(N(CC(=O)NCc2ccccc2)S(C)(=O)=O)cc1	.	/	.	.	50.3	/
COc1ccc(OC)c(NC(=O)c2ccc(CN3CCOCC3)cc2)c1	2	/	.	.	.	/
O=C(CN1CCOCC1)Nc1nc(-c2ccc3c(c2)CCN3S(=O)(=O)c2ccccc2)cs1	.	.	86	.	68	.
CCOC(=O)c1ccc(CNC(=O)c2cc(C(C)(C)C)oc2C)o1	.	.	76	.	90	.
Cc1onc(-c2ccccc2)c1C(=O)Nc1cccnc1	.	.	50	.	.	.
Cc1cccc(N2CCN(C(=O)Cn3cnc4c3c(=O)n(C)c(=O)n4C)CC2)c1C	/	.	/	/	/	.
O=C(O)c1ccc(NC(=O)C2(c3ccccc3)CCOCC2)cc1	.	.	.	.	.	.
COc1ccccc1N1C(=O)C2C3C=CC(C3)C2(C)C1=O (stereo unspecified)	.	/	.	.	.	/
CCOCCCNC(=S)N1C2CCC1CC(NC(=O)NC13CC4CC(CC(C4)C1)C3)C2 (stereo unspecified)	.	.	.	.	.	.
CCc1cc(-c2n[nH]c(=S)n2-c2ccccc2C)cs1	.	.	52	.	.	.
SMILES	CYP2C9 act	sEH act	CYP2C9 inhib	CYP2C19 activ	CYP2C19 inh	sEH inh
C=CCn1c(O)c(C(CC)=Nc2ccccc2NC(=O)CC)c(=O)[nH]c1=O	.	.	59.9	.	71.5	.
CCOC(=O)c1[nH]c(COC(=O)CCOc2ccccc2OC)c(C(=O)OCC)c1C	.	.	.	.	.	.
Cc1nn(CC#N)c(=O)n1-c1cccc(F)c1	.	.	.	.	.	.
CC(=O)c1c(C)n(CC(=O)NCc2ccc3c(c2)OCO3)c2ccccc12	.	.	59	.	75	.
CC(C)c1ccc(NC(=O)c2ccc(Br)o2)cc1	/	.	/	/	/	.
Cc1sc(NC(=O)c2ccco2)c(CN2CCN(c3ccccc3)CC2)c1C	.	.	80.4	.	72.1	.
CCOc1ccccc1N1CCN(C(=O)c2cccc(-c3ccc(O)cc3)c2)CC1	.	.	86.7	.	73.6	.
COc1ccc(Cl)cc1NC(=S)NCCc1c[nH]c2ccccc12	2.3	.	.	.	92	.
CCNC(=O)NC1(C(=O)Nc2ccc3c(c2)OCCO3)CCCCC1	.	.	.	.	.	.
Cc1cc(Br)ccc1NC(=O)CNC(=O)CN1C(=O)NC2(CCCCCC2)C1=O	.	.	.	.	.	.
O=C(CCC1COc2ccccc2O1)Nc1ncccc1O (stereo unspecified)	.	.	.	.	64	.
Cc1ccc(N2C(=O)CSC2c2c(F)cccc2Cl)cc1 (stereo unspecified)	.	.	58.2	.	93.1	.
O=C(Nc1ccncc1)C1(c2ccccc2)CCCC1	.	.	95	.	100	.
CCCCNC(=S)NNC(=O)c1csc(C(C)C)c1	/	.	/	/	/	.
Cc1ccc(C)c(OCCCCn2cnc3ccccc3c2=O)c1	.	.	.	.	.	.
Cc1ccc(S(=O)(=O)n2nc(-c3ccco3)nc2SCc2ccccc2)cc1	.	.	70	.	55	.
CN(C)S(=O)(=O)Nc1ccc(C(=O)O)cc1	.	.	.	.	.	.
Cc1nc(N2CCN(c3ccccc3)CC2)nc2c1C(=O)CC(c1ccccc1)C2 (stereo unspecified)	.	.	83.2	.	.	.
COc1ccc(CNC(=O)CSc2nc(-c3ccccc3)cc(-c3cccs3)c2C#N)cc1	.	.	69	.	.	.
COc1ccccc1CNC(=O)c1cccc(N(C)C)c1	2.3	.	.	.	.	.
COc1ccc(Br)cc1CNC(=O)C1CCN(S(=O)(=O)N2CCCC2)CC1	2.6	.	.	.	.	.
Cc1ccc2c(CC(=O)Nc3nc(C)cs3)coc2c1	.	.	.	.	.	.
Cc1cc(C)nc(NS(=O)(=O)c2ccc(N/C=C\C(=O)c3ccc(Cl)cc3)cc2)n1	.	.	.	.	.	.
CN(C)c1cccc(C(=O)Nc2ccc(N3CCOCC3)cc2)c1	.	.	.	.	.	.
COc1ccc(NC(=O)Cc2nn(C)c(=O)c3ccccc23)c2ncccc12	.	/	.	.	.	/
CCc1nc(OCCN(CC)CC)c2oc3ccccc3c2n1	.	.	.	.	.	.
COc1ccc(S(=O)(=O)NC(C)C(=O)Nc2cccc(C(C)=O)c2)cc1 (stereo unspecified)	.	.	64	.	.	.
O=C(C1CCCN(Cc2ccccc2C(F)(F)F)C1)N1CCCCC1 (stereo unspecified)	.	.	.	.	.	.
CC(c1ccc(Cl)cc1)n1c(-c2ccc3ccccc3n2)n[nH]c1=S (stereo unspecified)	.	.	.	.	.	.
